Active and inactive are the calls of the source. How the source made its calls: active means hit-call score of the fitted dose curve at least 0.9, where 1 is the maximum; inactive means score below 0.9.

Sequence of Nuclear respiratory factor 1 (Homo sapiens) (Q16656 whole entry, looked up): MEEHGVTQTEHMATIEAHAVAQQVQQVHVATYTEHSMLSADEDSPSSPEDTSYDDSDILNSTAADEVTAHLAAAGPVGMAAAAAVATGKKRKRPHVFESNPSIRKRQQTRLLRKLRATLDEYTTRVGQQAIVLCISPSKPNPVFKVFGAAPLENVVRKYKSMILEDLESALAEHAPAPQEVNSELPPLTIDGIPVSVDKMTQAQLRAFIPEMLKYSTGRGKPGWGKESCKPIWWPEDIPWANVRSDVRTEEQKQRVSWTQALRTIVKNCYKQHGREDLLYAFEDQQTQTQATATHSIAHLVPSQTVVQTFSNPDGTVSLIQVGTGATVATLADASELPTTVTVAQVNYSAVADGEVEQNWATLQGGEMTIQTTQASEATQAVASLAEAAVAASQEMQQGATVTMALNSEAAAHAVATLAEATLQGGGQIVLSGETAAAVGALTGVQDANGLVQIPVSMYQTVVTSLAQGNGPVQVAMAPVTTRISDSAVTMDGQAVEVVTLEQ

This assay concerns the target Nuclear respiratory factor 1 (Homo sapiens) (UniProt Q16656). As to the kind of experiment: ATG_NRF1_CIS: Attagene CIS-FACTORIAL HepG2 Assay for human Nuclear Respiratory Factor 1 (NRF1) Orphan Gene (AID 2282987). Conditions: HepG2 NRF1 cis-element reporter, Attagene multiplex; actives raise or lower the signal. The gist of the method:
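Using DMSO as baseline, gain- or loss-of-signal was fitted for reporter mRNA levels in HepG2 cells transiently transfected with cis-regulated reporter units. Samples were taken 24 h after dosing and read by RT-PCR with capillary electrophoresis.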
With `CN(C)C(=O)Nc1ccccc1`, the molecule was classed as inactive. Still for that read-out and setting: for `O=C1OCc2ccccc21` the value was “inactive”; for `C1CCCNCC1`, “inactive”; for `CCc1cccc(O)c1`, “inactive”.

On to `CCCCCC1C(=O)CCC1CC(=O)OC` (stereo unspecified), for which the outcome was inactive. The same measure, in the same setting: for `COc1ccccc1NC(=O)CC(C)=O` the value was “inactive”. As for `c1ccc2c(c1)-c1ccc3ccc4cccc5cc-2c1c3c45`, the call was inactive.

As for `c1ccc(OCCOc2ccccc2)cc1`, the molecule was called inactive. For `OCCN1CCOCC1`, the call was inactive. Turning to `c1coc(CNc2ncnc3nc[nH]c23)c1`, the molecule was called inactive. The same measure, in the same setting: for `C=CC(=O)OCCCCCC` the value was “inactive”; for `N=C1N=C(N)c2ccccc21`, “inactive”; for `CC(C)CCOC(=O)CC(C)C`, “inactive”. On the same count and under the same terms, for `S=c1[nH][nH]c(=S)s1` the value was “inactive”; for `Cc1cc(O)c2c(c1)C(=O)c1cc(O)cc(O)c1C2=O`, “inactive”. In the case of `COC(=O)C(C)Oc1ccc(Oc2ncc(C(F)(F)F)cc2Cl)cc1` (stereo unspecified), the AC50 is 137 µM (active).

As for `Cc1ccncc1`, the call was inactive. The same measure, in the same setting: for `NC(=O)NC(N)=O` the value was “inactive”; for `C[C@]12CC[C@@H]3c4ccc(O)cc4CC[C@H]3[C@@H]1CC[C@@H]2O`, “inactive”. In the case of `O=[N+]([O-])c1cc(N(CCO)CCO)ccc1NCCO`, the molecule was called inactive.

With `CC(=O)OC(C)(C)C1CC=C(C)CC1` (stereo unspecified), the call was inactive. With `C=CCOCC(O)CO` (stereo unspecified), the molecule was called inactive.

As to `CCCCC/C=C\C=C\C(=O)OCC`, the AC50 was 50.4 µM (active). Consider `O=C(O)C1=NN(c2ccc(S(=O)(=O)O)cc2)C(=O)C1`, for which the molecule was called inactive.

For `CC/C(=C(\c1ccccc1)c1ccc(OCCN(C)C)cc1)c1ccccc1`, the molecule was called inactive.

On to `CCCCCCCCCCCCCC(=O)OCC`, for which the molecule was called inactive.

Usually AC50 stands for the concentration at which the activity in the assay is half-maximal.
